Reference: PubChem BioAssay (NCATS)
Inconclusive results are not listed. The source made the active and inactive calls. Unless noted, the call rests on the fitted dose curve; in most records, active means well fitted curve in the direction sought with a large enough effect; inconclusive means small, poorly fitted or top-dose-only effect, or another doubt; inactive means no such curve, though single readings can be large; an effect the other way counts as inactive or inconclusive.

Key:
[1] = Cell Viability - BJ (AID 421; calls by dose curve;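 further: potency means the concentration at half of the fitted maximal effect; cells exposed to compound for 40 hours at 37 °C before readout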); details: BJ fibroblast viability, qHTS
In short: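 Luminescent ATP signal (CellTiter-Glo, 20 min at room temperature) served as the read-out of viable BJ cells after 40 hours of compound treatment. Responses were scaled between DMSO and 100 uM tamoxifen, and AC50 values were obtained by Hill modeling.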

[2] = Cell Viability - Jurkat (AID 426;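 active means dose-dependent loss of cell ATP signal giving a full or clear fitted curve, ranked by lower potency value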;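 further: potency means the concentration at half of the fitted maximal effect; cells exposed to compound for 40 hours at 37 °C before ATP read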); details: qHTS
In short: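 Cytotoxicity was scored as loss of cellular ATP, measured by luciferase-based luminescence, in Jurkat clone E6-1 cells after 40 h compound treatment; tamoxifen and doxorubicin served as positive controls.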

[3] = Cell Viability - Hek293 (AID 427;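 active means compounds whose dose-response curve shows a full or clear partial loss of cell viability, called from curve shape rather than a numeric limit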;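 further: potency means the concentration at half of the fitted maximal effect; cells exposed to compound for 40 hours at 37 °C before reading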); details: qHTS
In short: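 Luminescent ATP read-out (CellTiter-Glo, 20 min RT) after 40 hr compound exposure at 37 °C in complete medium. Signal normalized to DMSO (basal) and 100 uM tamoxifen (100% inhibition); concentration-response fitted with the standard Hill equation to give AC50.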

[4] = Cell Viability - HepG2 (AID 433; calls by dose curve;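 further: potency means the concentration at half of the fitted maximal effect; potency for ATP loss meaning cytotoxicity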); details: qHTS
In short: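 Read-out is luciferase-based quantitation of cellular ATP as a measure of viable HepG2 cells after 40 h treatment at 37 °C. Signal decrease is scaled between DMSO-only and 100 uM tamoxifen controls, with AC50 fitted by the Hill equation.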

[5] = Cell Viability - MRC5 (AID 434; calls by dose curve;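 further: potency means the concentration at half of the fitted maximal effect; cells exposed to compound for 40 hours at 37 °C; potency reflects cytotoxicity seen as loss of intracellular ATP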); details: MRC5 lung fibroblast viability, qHTS
In short: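 AC50 values come from Hill-equation fits of intracellular ATP loss, measured by CellTiter-Glo luminescence. Normal lung fibroblasts (MRC5) had 40 hr compound treatment at 37 C, normalized between DMSO and 100 uM tamoxifen.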

[6] = Cell Viability - SK-N-SH (AID 435; calls by dose curve;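 further: potency means the concentration at half of the fitted maximal effect; compound exposure lasted 40 h at 37 °C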); details: SK-N-SH neuroblastoma cell viability qHTS
In short: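 Luminescent ATP signal served as the viability read-out after 40 hours of compound treatment of human neuroblastoma SK-N-SH cells. Concentration-response data, scaled between DMSO and 100 uM tamoxifen, gave AC50 values by standard Hill modeling.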

[7] = Cell Viability - NIH 3T3 (AID 541); details: NIH 3T3 cell viability, qHTS; activity change, negative = cytotoxicity: at 92.2 µM (top of the series);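 further: plate controls were DMSO alone for no effect and tamoxifen positive control for full effect; nearly all actives have a fitted effect of over 25% in size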
In short: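 In this cytotoxicity screen, acute toxicity is scored as an ATP drop measured by CellTiter-Glo in NIH 3T3 fibroblasts following a 40 hr, 37 °C incubation with compound.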

[8] = Cell Viability - HUV-EC-C (AID 542); details: HUV-EC-C endothelial cell viability, qHTS; series mostly up to 92.2 µM; further: on the % scale 0 is the no-effect control and ±100 the full control effect; nearly all actives have a fitted effect of over 35% in size
In short: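 Concentration-dependent ATP loss in HUV-EC-C cells is the measure. Exposure lasts 40 hr at 37 °C; luminescence follows CellTiter-Glo addition, and Hill fits give AC50.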

[9] = Cell Viability - H-4-II-E (AID 543); details: H-4-II-E rat hepatoma viability; series mostly up to 92.2 µM; further: on the % scale 0 is the no-effect control and ±100 the full control effect; nearly all actives have a fitted effect of over 35% in size
In short: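 AC50 from Hill-modelled qHTS concentration-response curves. H-4-II-E rat hepatoma cells in complete medium, 40 hr exposure at 37 °C, viability by CellTiter-Glo ATP luminescence.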

[10] = Cell Viability - SH-SY5Y (AID 544); details: SH-SY5Y neuroblastoma cell viability; viability change, negative = cytotoxic: at 92.2 µM (top of the series); further: nearly all actives have a fitted effect of over 55% in size
In short: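 Quantitative HTS in SH-SY5Y neuroblastoma cells, 40 hr treatment at 37 °C, ATP content by luciferase luminescence; AC50 from Hill fits.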

[11] = Cell Viability - Renal Proximal Tubule (AID 545); details: renal proximal tubule cells viability, primary cells of rat origin; activity change, negative = cytotoxicity: at 91.7 µM (top of the series); further: nearly all actives have a fitted effect of over 40% in size
In short: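 Luminescent ATP signal (CellTiter-Glo) served as the viability read-out after 40 hr compound exposure of freshly isolated rat proximal tubule cells at 37 °C. Concentration-dependent ATP loss was fitted with the Hill equation to give AC50.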

[12] = Cell Viability - Mesenchymal (AID 546); details: mesenchymal cells viability, qHTS; activity change, negative = cytotoxicity: at 91.7 µM (top of the series);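 further: cells exposed to compound for 40 hours before reading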
In short: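 CellTiter-Glo luminescence (intracellular ATP, 20 min room temperature) after 40 hr compound exposure at 37 °C of 1000 glomerulus-derived human kidney mesenchymal cells/well; AC50 values obtained by fitting qHTS concentration-response data to the Hill equation.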

[13] = Cellular Toxicity (caspase-3) HepG2 (AID 654); details: HepG2 caspase-3 activation, luminescence; series mostly up to 92.2 µM;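 further: cells exposed to compound for 16 hours before reading; 0% = DMSO alone and 100% = caspase signal from 100 µM tamoxifen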
In short: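 Concentration-response AC50 values reflect caspase-3/7 induction in HepG2 cells after 16 hours of compound exposure, quantified by luminescence from liberated aminoluciferin and referenced to 100 uM tamoxifen as full stimulation.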

[14] = Cellular Toxicity (caspase-3) HUV-EC-C (AID 656); details: HUV-EC-C cells, caspase-3 activation (apoptosis); series mostly up to 92.2 µM
In short: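 qHTS; HUV-EC-C, 1000 cells/well; 5 hr settle, 16 hr cmpd, 37°C; Caspase-Glo 3/7, 20 min RT; luminescence. Norm: DMSO = 0%, tamoxifen 100 uM = 100%. Hill-fit AC50.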

[15] = Cellular Toxicity (caspase-3) SHSY5Y (AID 657); details: SH-SY5Y caspase-3 activation; series mostly up to 91.7 µM
In short: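 qHTS, SH-SY5Y, 1500 cells/well, 5 h pre-incubation 37 °C; compound 16 h 37 °C; Caspase-Glo 3/7 1 h RT; luminescence. Norm.: DMSO = 0, 10 uM staurosporine = 100%. Hill fit → AC50.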

[16] = Cellular Toxicity (caspase-3) BJ (AID 658); details: BJ fibroblasts, luminescence; Potency: caspase-3 activation; series mostly up to 91.7 µM
In short: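 Caspase-Glo 3/7 luminescence, read 1 hr after reagent at room temperature, in normal BJ fibroblasts exposed 16 hours at 37 °C. AC50 values from Hill-equation concentration-response, scaled between DMSO basal and 10 uM staurosporine as 100%.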

[17] = Cellular Toxicity (caspase-3) MRC-5 (AID 659); details: MRC-5 cells, luminescence, normalized: DMSO 0%, 10 µM staurosporine 100%; series mostly up to 91.7 µM
In short: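 Luminescent Caspase-Glo 3/7 read-out (1 h, room temperature) after a 16 h, 37 °C compound exposure of MRC-5 lung fibroblasts at 1500 cells/well. Concentration-response AC50 from Hill equation; 0% DMSO, 100% 10 uM staurosporine.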

[18] = Cellular Toxicity (caspase-3) Mesangial (AID 660); details: mesangial cells, normalized: DMSO 0%, 100 µM tamoxifen 100%; series mostly up to 91.7 µM;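 further: combined caspase 3 and 7 activity read by Caspase-Glo luminescence; cells exposed to compound for 16 h before the caspase read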
In short: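 AC50 values come from Hill-equation fits of caspase 3/7 activation, measured as Caspase-Glo luminescence in human glomerular mesangial cells exposed to compound for 16 h at 37 °C; 100% set by 100 uM tamoxifen.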

[19] = Cellular Toxicity (caspase-3) SK-N-SH (AID 661); details: SK-N-SH caspase-3 activation, qHTS, DMSO as zero, staurosporine as full; series mostly up to 91.7 µM
In short: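 Apoptosis readout in SK-N-SH neuroblastoma: Caspase-Glo 3/7 luminescence following 16 hr treatment in complete culture medium. Normalization used DMSO and 10 uM staurosporine controls.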

[20] = Cellular Toxicity (caspase-3) H-4-II-E (AID 663); details: H-4-II-E rat hepatoma; Potency: caspase-3 activation; series mostly up to 92.2 µM;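 further: cells exposed to compound for 16 hr before readout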
In short: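 Caspase 3/7 activation measured by luminescent aminoluciferin substrate cleavage after 16 hr compound treatment of H-4-II-E cells in complete medium. Increase normalized between DMSO (basal) and 100 uM tamoxifen (100%); Hill-equation AC50 from concentration-response.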

c1ccc(SCCSc2ccccc2)cc1
inactive: Potency [1] > 92 µM | Potency [2] > 92 µM | Potency [3] > 92 µM | Potency [4] > 92 µM | Potency [5] > 92 µM | Potency [6] > 92 µM | activity change, negative = cytotoxicity [7] -5.55% | Potency [8] | Potency [9] | Potency [10] | Potency [11] | Potency [12] | Potency [13] | Potency [14] | Potency [15] | Potency [16] | outcome [17] | outcome [18] | outcome [19] | Potency [20]
